Activity calls are given as the source filed them.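 Rule for the calls, unless noted: active = fluorescence slope after compound addition differing from the mean of all screened samples at 99.7% confidence, in either direction; inactive = the rest.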
Experiments:
[1] = inhibitors of TNFa-induced NFkB p65 translocation, primary screen, imaging, HUVEC, MLSMR starter and 10KST1 sets (AID 438;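 active = inhibition above 20% together with a positive visual image hit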;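 note: compound added about 3h40 before a 20 min TNFalpha stimulation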;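 for inhibition: signal is the nuclear over cytoplasmic p65 intensity ratio per well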); conditions: HUVEC TNFa-induced p65 nuclear translocation; cell count: measured here: nuclei count (cytotoxicity indicator), at 2.08 µM; inhibition: at 2 µM, stronger effect = higher value, 0% TNFa-plus-vehicle, 100% no-TNFa wells
[2] = inhibitors of mutant huntingtin aggregation, primary screen, imaging, exon1htt(103Q)mCFP cells, high-content imaging (AID 483;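 active = visual image review flags a hit and inhibition of aggregation exceeds 20%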;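 note: compound exposure lasted 3 days before fixation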;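 for nuclei count: percent of the per-plate median nuclei count of sample wells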); conditions: exon1htt(103Q)mCFP cell line, aggregate imaging, at 2 µM; inhibition of aggregation: stronger effect = higher value; nuclei count: measured here: cell count, toxicity
[3] = inhibitors of E-selectin induction by TNFa, primary screen, imaging, HUVEC, immunofluorescence, MLSMR starter and 10KST1 sets (AID 487;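 active = visually confirmed hit in the image check and inhibition above 20%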;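 for inhibition: signal is fraction of cell area covered by stained E-selectin grains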;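 for nuclei count: 100% = median nuclei count of all wells on the same plate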); conditions: HUVEC TNFalpha-induced E-selectin immunofluorescence imaging, at 2 µM; inhibition: stronger effect = higher value; nuclei count: measured here: cell number, toxicity
[4] = target: Voltage-gated potassium channel subunit beta-2 (Rattus norvegicus) (UniProt P62483); experiment: KvBeta enzyme negative modulators, primary screen, biochemical, NADPH fluorescence (AID 622;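 active = fluorescence slope higher than the sample average by over 3 SD, cut at about -0.22 in these data, passing the limit was not always enough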;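 note: slope of raw intensity against log time taken from 70 to 1610 s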); conditions: recombinant KvBeta, 4-cyanobenzaldehyde reduction, at 10 µM, stronger effect = higher value
Sequence of Voltage-gated potassium channel subunit beta-2 (Rattus norvegicus) (P62483 whole entry, looked up): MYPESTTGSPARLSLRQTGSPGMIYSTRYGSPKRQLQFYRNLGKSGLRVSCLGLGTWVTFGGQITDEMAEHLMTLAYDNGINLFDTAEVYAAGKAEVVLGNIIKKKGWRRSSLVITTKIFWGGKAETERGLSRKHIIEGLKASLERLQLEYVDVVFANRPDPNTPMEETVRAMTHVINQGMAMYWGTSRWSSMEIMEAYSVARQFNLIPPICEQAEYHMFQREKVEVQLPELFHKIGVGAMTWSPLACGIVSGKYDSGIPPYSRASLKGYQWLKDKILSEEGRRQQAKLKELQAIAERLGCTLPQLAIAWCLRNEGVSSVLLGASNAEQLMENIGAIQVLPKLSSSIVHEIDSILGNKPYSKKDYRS

[5] = target: Voltage-gated potassium channel subunit beta-2 (Rattus norvegicus) (UniProt P62483); experiment: KvBeta positive modulators, primary screen, biochemical, NADPH fluorescence (AID 623;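 active = NADPH fluorescence slope more negative than the mean of all samples by about 3 SD, 99.7% confidence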;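 note: fluorescence intensity change per second fitted from 20 to 320 s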); conditions: Recombinant KvBeta, NADPH fluorescence decrease slope, 10 min; at 10 µM; stronger effect = lower value
[6] = target: Alpha-2C adrenergic receptor (Homo sapiens) (UniProt P18825); experiment: modulators of alpha2C/GIRK thallium flux, primary screen, cell-based, HEK293 alpha2C/GIRK1/2 (AID 624); conditions: thallium flux BTC fluorescence, at 10 µM, actives lie on both sides;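 note: slope of fluorescence ratio to pre-addition baseline per second over 15 to 24 s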
Sequence of Alpha-2C adrenergic receptor (Homo sapiens) (P18825 whole entry, looked up): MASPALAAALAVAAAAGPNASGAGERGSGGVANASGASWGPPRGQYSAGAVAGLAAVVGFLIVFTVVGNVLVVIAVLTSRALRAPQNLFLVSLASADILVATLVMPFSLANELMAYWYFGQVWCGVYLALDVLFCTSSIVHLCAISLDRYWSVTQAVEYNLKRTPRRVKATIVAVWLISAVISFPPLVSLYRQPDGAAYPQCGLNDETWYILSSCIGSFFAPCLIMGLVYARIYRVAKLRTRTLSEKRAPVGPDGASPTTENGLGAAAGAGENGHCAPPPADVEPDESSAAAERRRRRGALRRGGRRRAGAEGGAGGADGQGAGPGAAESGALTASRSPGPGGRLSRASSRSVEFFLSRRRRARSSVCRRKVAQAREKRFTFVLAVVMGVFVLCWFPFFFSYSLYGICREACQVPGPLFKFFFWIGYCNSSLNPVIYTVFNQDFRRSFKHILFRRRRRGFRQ

[7] = inhibitors of Sendai virus-induced IRF3 signaling, primary screen, TLR/RLR signaling modifier project, cell-based, Sendai virus stimulus, luciferase, 10K MLSCN set (AID 602276;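 active = inhibition at or above 50% at 10 µM; inactive = inhibition below 50%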;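 note: firefly luciferase from ISG56 promoter only with Renilla not read in this screen; 0% = Sendai virus plus DMSO and 100% = medium plus DMSO without virus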); conditions: HEK293 RL24 IRF3 luciferase reporter, at 10 µM, stronger effect = higher value
[8] = inhibitors of poly I:C-induced TLR3 signaling, primary screen, cell-based, poly I:C stimulus, luciferase, 10K MLSCN set (AID 602277;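 active = inhibition of the reporter signal at or above 50%; inactive = inhibition below 50%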); conditions: HEK293-TLR3 RL24 IRF3 luciferase reporter, at 10 µM, stronger effect = higher value

Row | Compound | cell count [1] | inhibition [1] | inhibition of aggregation [2] | nuclei count [2] [%] | inhibition [3] | nuclei count [3] [%] | fluorescence slope [4] | NADPH fluorescence slope [5] | slope [6] | inhibition [7] | inhibition [8]
1 | CN1CCN(CCCNC(=O)Cn2ncc3c4ccccc4n(C)c3c2=O)CC1 | 479 | -2.6% (inactive) | -7.2% (inactive) | 98 | -69.4% (inactive) | 100 | -0.615 (inactive) | -1.6e-07 (inactive) | 0.0065 (inactive) | -10.3% (inactive) | 35.3% (inactive)
2 | Cc1ccc(C)c(/C(O)=C2\C(=O)C(=O)N(CCCN3CCOCC3)C2c2cccnc2)c1 (stereo unspecified) | 529 | 5.5% (inactive) | -1.6% (inactive) | 109 | -280% (inactive) | 127 | -0.339 (inactive) | -2.4e-06 (inactive) | 0.00619 (inactive) | 9.67% (inactive) | 21.1% (inactive)
3 | Cc1csc(SCCn2c(N3CCCC3)nc3c2c(=O)[nH]c(=O)n3C)n1 | 445 | 53.9% (active) | -7.1% (inactive) | 110 | -26.1% (inactive) | 127 | -0.38 (inactive) | -3.1e-05 (inactive) | 0.00532 (inactive) | 1.74% (inactive) | 16.5% (inactive)
4 | CCOC(=O)c1nnn(CC(=O)Nc2cccc(F)c2)c1C(=O)OCC | 581 | -7.9% (inactive) | 8.9% (inactive) | 124 | -41.8% (inactive) | 112 | -0.6 (inactive) | -1.1e-05 (inactive) | 0.00821 (inactive) | 3.63% (inactive) | 12.6% (inactive)
5 | N#Cc1c2n(c(=S)n(-c3ccccn3)c1=O)CCCCC2 | 588 | -26.4% (inactive) | -14.8% (inactive) | 111 | -117% (inactive) | 144 | -0.477 (inactive) | -4.9e-05 (inactive) | 0.00579 (inactive) | -7.7% (inactive) | 11% (inactive)
6 | Cc1nc2ncnn2c(N2CCC(C(=O)NC3CCCC3)CC2)c1Cc1ccccc1 | 400 | 2.7% (inactive) | -20.2% (inactive) | 116 | -87.8% (inactive) | 117 | -0.463 (inactive) | -0.000271 (inactive) | 0.00426 (inactive) | 5.2% (inactive) | 25.7% (inactive)
